Data taken from ChEMBL document CHEMBL3433997, “St. Jude Leishmania screening dataset” (2016).

What follows are compounds tested against Solute carrier family 2, facilitated glucose transporter member 1 (Homo sapiens) (UniProt P11166) (assay: ST_JUDE_LEISH: Cytotoxicity at 2uM final concentration against transgenic Leishmania Mexicana promastigotes LmGLUT1 that are glucose transport deficient and complemented with the human glucose transporter GLUT1. Activity is measured by DNA content using SYBR green in vitro).
Chain of Solute carrier family 2, facilitated glucose transporter member 1 (Homo sapiens) (P11166 whole entry): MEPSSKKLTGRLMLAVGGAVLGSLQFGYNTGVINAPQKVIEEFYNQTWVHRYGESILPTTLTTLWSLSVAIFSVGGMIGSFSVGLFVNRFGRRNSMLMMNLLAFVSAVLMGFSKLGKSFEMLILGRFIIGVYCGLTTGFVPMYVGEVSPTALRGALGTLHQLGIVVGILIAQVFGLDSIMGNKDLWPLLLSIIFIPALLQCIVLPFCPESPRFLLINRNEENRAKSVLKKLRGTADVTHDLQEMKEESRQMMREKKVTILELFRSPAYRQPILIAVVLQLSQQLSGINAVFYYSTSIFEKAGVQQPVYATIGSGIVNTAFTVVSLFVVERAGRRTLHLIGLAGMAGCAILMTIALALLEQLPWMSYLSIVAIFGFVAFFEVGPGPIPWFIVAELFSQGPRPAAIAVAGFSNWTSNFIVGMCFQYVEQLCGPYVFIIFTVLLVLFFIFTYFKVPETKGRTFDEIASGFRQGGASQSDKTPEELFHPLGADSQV
Type: functional

| Structure (SMILES) | inhibition [%] |
| --- | --- |
| Cc1nc(-c2cccc(Nc3nccc(NCC(O)c4ccccc4)n3)c2)cs1 (stereo not given) | 1.43 |
| CN(C)c1ccc(CN2CCC(NC(=O)c3ccc(-c4ccc(N(C)C)cc4)s3)CC2)cc1 | 1.4 |
| C[C@@H]([C@@H](CCCCc1ccccc1)C(=O)N[C@H](C(=O)Nc1cccnc1)C(C)(C)C)N(O)C=O | 0.14 |
| O=C1c2ccccc2CN1CCCN1CCC(Oc2ccc(F)cc2)CC1 | -2.87 |
| COc1cc2nc(C)nc(Nc3ccc4c(ccn4Cc4ccccc4)c3)c2cc1OC | 5.04 |
| COc1cc2nc(N3CCC(CNC(=O)c4ccc(-c5ccc(C(=O)N(C)C)cc5)c(OCCO)c4)CC3)nc(N)c2cc1OC | 2.82 |
| Oc1ccc(CC2CCCN(c3nc(NCCCOc4ccccc4-c4ccccc4)nc(N4CCNCC4)n3)C2)cc1 (stereo not given) | -0.74 |
| COc1cc(Cc2cnc(N)nc2N)cc(OCc2cccc(C(=O)O)c2)c1OC | -0.05 |
| Cc1ccc2c(N/N=C/c3cccc([N+](=O)[O-])c3)cc(C)nc2c1 | 8.19 |
| O=c1cc(NCCCNCc2cc(Br)cs2)[nH]c2ccccc12 | 3.94 |
| CCN(CC)S(=O)(=O)c1ccc(Cl)c(C(=O)Nc2ccc3nc(C)sc3c2)c1 | -2.24 |
| CC(=O)Nc1cc(C(=O)Nc2cccc(-c3cccc(-c4nc5cc(C(F)(F)F)ccc5[nH]4)c3)c2)ccc1C | 7.57 |
| CN(C)c1ccc(-c2csc(C(=O)NCC3CCN(Cc4cccc(C(F)(F)F)c4)C3)c2)cc1 (stereo not given) | 7.22 |
| CCN(CCCN1CCCCC1)c1cc(C)nc(Nc2ccc(C)cc2C(F)(F)F)n1 | -1.87 |
| Cc1cccn2c(=O)c3cc(C(=O)NC(C)c4ccccc4)c(=N)n(CCN4CCOCC4)c3nc12 (stereo not given) | 3.65 |
| COc1ccc2ncc(F)c([C@H](O)CN3CCC(NCc4ccc5c(c4)NC(=O)CS5)CC3)c2c1 | -1.54 |
| CC[C@H](NC(=O)c1c(CCCN2CCN(c3ccccc3)CC2)c(-c2ccccc2)nc2cc(O)ccc12)c1ccccc1 | 7.88 |
| Cc1cccc2nc(-c3ccc(-c4ccc(NC(=O)NC5CC5c5ccccc5)cc4)cc3)[nH]c12 (stereo not given) | 0.9 |
| Clc1ccc(Cl)c2[nH]c(CNCCCNc3nc4ccccc4[nH]3)cc12 | 0.92 |
| CCN(CC)c1cc(C)c2cc(NC(=O)c3cc(=O)c4ccccc4o3)ccc2n1 | 6.32 |
| Cc1cccc2nc(-c3ccc(-c4ccc(CN5CCC(CCN6CCCCC6)CC5)cc4)cc3)[nH]c12 | 8.93 |
| O=C(NCC1CCN(C/C=C/c2ccccc2)CC1)Nc1ccc(Oc2ccccc2)cc1 | 6.42 |
| Cc1cc(C(=O)Nc2ccc3c(c2)CCN3C2CCN(Cc3ccc(O)cc3)C2)no1 (stereo not given) | 4.29 |
| Cc1cccc2nc(-c3ccc(-c4cccc(CNCCCNS(C)(=O)=O)c4)s3)[nH]c12 | 0.75 |
| COC(=O)Nc1ccc(-c2ccc(C(=O)NC3CCN(C[C@H](O)c4ccnc5ccc(OC)cc45)CC3)cc2)c(C)c1 | 0.51 |

What follows are compounds tested against Hexose transporter 1 (Plasmodium falciparum) (UniProt O97467) (assay: ST_JUDE_LEISH: Cytotoxicity at 2uM final concentration against transgenic Leishmania Mexicana promastigotes LmPfHT that are glucose transport deficient and complemented with the Plasmodium falciparum hexose transporter. Activity is measured by DNA content using SYBR green in vitro).
Type: functional

| Structure (SMILES) | inhibition [%] |
| --- | --- |
| CCC(C)NS(=O)(=O)c1ccc2nc(Nc3ccc(C)c(Cl)c3)n(C(C)C(C)C)c2c1 (stereo not given) | 2.08 |
| Clc1ccc2c(NN=Cc3ccccc3)ccnc2c1 | 6.89 |
| COc1cc2nc(Nc3ccc4c(cnn4Cc4ccccc4)c3)nc(Nc3ccc4c(cnn4Cc4ccccc4)c3)c2cc1OC | 2.44 |
| Cn1nc2ccc3ccccc3c2nc1=N | 44.1 |
| Cc1cccc2nc(-c3ccc(-c4ccc(NC(=O)NCc5cccc(F)c5)cc4)s3)[nH]c12 | 9.74 |
| CN(C)C1CCN(Cc2ccc(N3CCN(Cc4cccc5[nH]ccc45)CC3)nc2)CC1 | 1.46 |
| Cc1cc(O)c(C(C)C)cc1C1(c2cc(C(C)C)c(O)cc2C)OC(=O)c2ccccc21 | 6.64 |
| O=C(Nc1cccc(CN2CCCN(Cc3ccc(O)cc3)CC2)c1)c1ccc2ccccc2n1 | 2.83 |
| Cc1nc(C)n(CC(=O)Nc2cccc(-c3cccc(-c4nc5cc(C(F)(F)F)ccc5[nH]4)c3)c2)n1 | 9.76 |
| CN(C)CC1CCCN1Cc1ccccc1-c1cnn(C)c(=O)c1Oc1cccc(C#N)c1 (stereo not given) | 1.03 |
| Cc1c(C(=O)N2CCCC(C(F)(F)F)C2)sc2cccc(F)c12 (stereo not given) | 6.02 |
| O=C(Nc1cccc(-c2ccc(CN3CCCC3)cc2)c1)c1ccc(Cl)cc1 | 1.53 |
| CC(C)[C@H](NC(=O)c1ccc(O)c(-c2ccc(Cl)c(Cl)c2)c1)C(=O)NCCN1CCOCC1 | 4.31 |
| CCNc1cc(C(=O)N[C@@H](Cc2ccccc2)[C@H](O)CNC(C)Cc2cccc(Cl)c2)cc(N2CCCCS2(=O)=O)c1 (stereo not given in full) | 2.5 |
| CCN(CC)Cc1cc(Nc2c3ccc(Cl)cc3nc3cccc(OC)c23)ccc1O | 11.1 |
| Cc1nc(-c2cccc(Nc3nccc(NCC(O)c4ccccc4)n3)c2)cs1 (stereo not given) | 0.76 |
| CN(C)c1ccc(CN2CCC(NC(=O)c3ccc(-c4ccc(N(C)C)cc4)s3)CC2)cc1 | -0.22 |
| C[C@@H]([C@@H](CCCCc1ccccc1)C(=O)N[C@H](C(=O)Nc1cccnc1)C(C)(C)C)N(O)C=O | -1.56 |
| O=C1c2ccccc2CN1CCCN1CCC(Oc2ccc(F)cc2)CC1 | -2.18 |
| COc1cc2nc(C)nc(Nc3ccc4c(ccn4Cc4ccccc4)c3)c2cc1OC | 5.91 |

| Structure (SMILES) | inhibition [%] |
| --- | --- |
| COc1cc2nc(N3CCC(CNC(=O)c4ccc(-c5ccc(C(=O)N(C)C)cc5)c(OCCO)c4)CC3)nc(N)c2cc1OC | 3.22 |
| Oc1ccc(CC2CCCN(c3nc(NCCCOc4ccccc4-c4ccccc4)nc(N4CCNCC4)n3)C2)cc1 (stereo not given) | -1.72 |
| COc1cc(Cc2cnc(N)nc2N)cc(OCc2cccc(C(=O)O)c2)c1OC | -2 |
| Cc1ccc2c(N/N=C/c3cccc([N+](=O)[O-])c3)cc(C)nc2c1 | 4.7 |
| O=c1cc(NCCCNCc2cc(Br)cs2)[nH]c2ccccc12 | 2.8 |
| CCN(CC)S(=O)(=O)c1ccc(Cl)c(C(=O)Nc2ccc3nc(C)sc3c2)c1 | -0.92 |
| CC(=O)Nc1cc(C(=O)Nc2cccc(-c3cccc(-c4nc5cc(C(F)(F)F)ccc5[nH]4)c3)c2)ccc1C | 6.52 |
| CN(C)c1ccc(-c2csc(C(=O)NCC3CCN(Cc4cccc(C(F)(F)F)c4)C3)c2)cc1 (stereo not given) | 6.1 |
| CCN(CCCN1CCCCC1)c1cc(C)nc(Nc2ccc(C)cc2C(F)(F)F)n1 | 0.39 |
| Cc1cccn2c(=O)c3cc(C(=O)NC(C)c4ccccc4)c(=N)n(CCN4CCOCC4)c3nc12 (stereo not given) | 1.65 |
| COc1ccc2ncc(F)c([C@H](O)CN3CCC(NCc4ccc5c(c4)NC(=O)CS5)CC3)c2c1 | -0.25 |
| CC[C@H](NC(=O)c1c(CCCN2CCN(c3ccccc3)CC2)c(-c2ccccc2)nc2cc(O)ccc12)c1ccccc1 | 6.19 |
| Cc1cccc2nc(-c3ccc(-c4ccc(NC(=O)NC5CC5c5ccccc5)cc4)cc3)[nH]c12 (stereo not given) | -1.52 |
| Clc1ccc(Cl)c2[nH]c(CNCCCNc3nc4ccccc4[nH]3)cc12 | 2.67 |
| CCN(CC)c1cc(C)c2cc(NC(=O)c3cc(=O)c4ccccc4o3)ccc2n1 | 6.88 |
| Cc1cccc2nc(-c3ccc(-c4ccc(CN5CCC(CCN6CCCCC6)CC5)cc4)cc3)[nH]c12 | 7.95 |
| O=C(NCC1CCN(C/C=C/c2ccccc2)CC1)Nc1ccc(Oc2ccccc2)cc1 | 8.3 |
| Cc1cc(C(=O)Nc2ccc3c(c2)CCN3C2CCN(Cc3ccc(O)cc3)C2)no1 (stereo not given) | 5.39 |
| Cc1cccc2nc(-c3ccc(-c4cccc(CNCCCNS(C)(=O)=O)c4)s3)[nH]c12 | 2.35 |
| COC(=O)Nc1ccc(-c2ccc(C(=O)NC3CCN(C[C@H](O)c4ccnc5ccc(OC)cc45)CC3)cc2)c(C)c1 | 0.01 |
